Shown is part of a subset that was picked to be rich in hits.
Dicer inh: human Dicer pre-microRNA cleavage inhibition; actives 6% (n = 47,000); cat-ELCCA pre-miR-21 Dicer processing, chemiluminescence; stronger effect = higher value; z-score at 25 µM; Q9UPY3; in the data active = z-score above about 3, passing the limit was not always enough;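 also: plate controls were vehicle for no effect and no enzyme for full effect; higher signal means more uncleaved substrate so more Dicer inhibition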
The depositor's hits bear a star.

SMILES	Dicer inh
O=C(c1cnn2c1NC(c1ccccc1)CC2C(F)(F)F)N1CCOCC1 (stereo unspecified)	1.3
CC1CCc2c(sc3[nH]c(=O)n(-c4ccccc4)c(=O)c23)C1 (stereo unspecified)	0.65
Cc1cccc2[nH]c(SCc3ccccc3F)nc12	0.69
CC1CN(C(=O)C2c3ccccc3Oc3ccccc32)CC(C)O1 (stereo unspecified)	2
CCn1c2ccccc2c2cc(CN3CCN(S(C)(=O)=O)CC3)ccc21	5.4*
c1cncc(CN2CNc3nc4ccccc4n3C2)c1	3*
C=CCn1c2ccccc2c2nnc(SCC(=O)Nc3ncc([N+](=O)[O-])s3)nc21	0.77
Cc1cc(NC(=O)c2sc3nc4c(c(-c5cccs5)c3c2N)CN(C)CC4)no1	-7.7
C=CCN(c1ccccc1C1=N/C(=C\c2ccc(C)cc2)C(=O)O1)S(=O)(=O)c1ccc(Cl)cc1	-0.86
CC(C)(C)c1ccc(C(=O)/C=c2\[nH]c(=O)/c(=C\c3cccs3)s2)cc1	3.4*
COc1cccc(C2C3=C(CC(C)(C)CC3=O)NC3=C2C(=O)c2ccccc23)c1 (stereo unspecified)	0.77
Cn1c(CSCc2nc(-c3ccccc3)cs2)nnc1SCC(=O)c1ccccc1	-1.8
CC1CCc2c(sc3nnn(CC(=O)Nc4ccc(Cl)cc4)c(=O)c23)C1 (stereo unspecified)	3.6*
CC1=CC(C)C2COC(c3ccccc3O)C1C2C (stereo unspecified)	1.2
O=C1CC(c2ccccc2)CC2=C1C(c1ccc(F)c(F)c1)Nc1ccccc1N2 (stereo unspecified)	4.6*
N=C1C(=S)N(c2ccc(Cl)c(Cl)c2)C(=O)N1c1ccc(Cl)c(Cl)c1	-1.8
CCCC(NC(=O)C(C)N)C(=O)O (stereo unspecified)	1.2
CSc1sc(C(=O)Nc2ccc(F)c(Cl)c2)c(-c2ccc(Cl)cc2)c1C#N	-0.96
CCc1cc2c(=O)c(-c3nc4ccccc4n3C)c(C)oc2cc1O	1.3
CC(C)(C)c1cc2nc3c(c(=O)n2[nH]1)CN(C1CCCCC1)C3=O	-1.3
CCOc1ccc(/C(O)=C2/C(=O)C(=O)N(CCCN(C)C)C23C(=O)N(CC)c2ccccc23)cc1 (stereo unspecified)	-0.29
O=[N+]([O-])c1ccc(Oc2ccc(Cl)cc2Cl)cc1C(F)(F)F	0.22
COC(=O)c1ccc(C2Oc3ccc(Br)cc3C3CC(c4ccco4)=NN32)cc1 (stereo unspecified)	2.4
COc1ccc(O)c(C2=NN3C(C2)c2ccccc2OC3c2cccs2)c1 (stereo unspecified)	11*
COc1ccc(C(O)(c2ccccc2)c2ccccc2)cc1	1.9
SMILES	Dicer inh
NNC(=S)NCCc1ccc(Cl)cc1	4.5*
CCOC(=O)c1sc(SC)c2c1CCCC2O (stereo unspecified)	-1.8
S=C(NCCc1ccccn1)c1ccccc1	-1.9
O=[N+]([O-])c1cccnc1NCc1ccccn1	-1.2
CCN(C(=O)c1ccc([N+](=O)[O-])o1)c1ccccc1	1.4
Cc1c(S(=O)(=O)NC2CCCCNC2=O)sc2ccc(Cl)cc12 (stereo unspecified)	1.3
Cc1cc(-c2nn(C)c(=O)c3ccccc23)cc(C)c1OC(=O)Nc1ccccc1	-0.42
CC(=O)OCCNc1cc(C)c2noc3c2c1C(=O)c1ccccc1-3	-0.47
CC1CCc2c(sc3nnn(CC(=O)Nc4ccc(Br)cc4)c(=O)c23)C1 (stereo unspecified)	-1.1
COc1ccc(O)c(-c2cc(C(F)(F)F)nc(-c3ccccc3)n2)c1	1.2
COc1nc(Nc2ccc(C)c(Cl)c2)nc(OC)n1	-0.86
Nc1cc(-c2ccc(OC(F)(F)F)cc2)nn1-c1ccc(Cl)cc1	-0.81
CC(C)(C)c1ccc(-c2nc(NCCN3CCOCC3)c3ccccc3n2)cc1	-1.5
Cc1ccc(S(=O)(=O)NC(=O)NNC(=O)c2cc(C(C)(C)C)nn2Cc2ccc(F)cc2)cc1	1.4
CCOC(=O)c1cc(C(C)(C)C)n(CCSC)c1C	42
CC(C)c1ccc(Nc2cc(=O)[nH]n2C)cc1	-1.8
Cc1ccc(S(=O)(=O)Nc2ncccc2OCc2ccc(Cl)c(Cl)c2)cc1	-0.73
O=C(/C=C/Sc1c(Cl)cccc1Cl)c1ccc(Br)cc1	-0.12
CC(C)C[C@H](NC(=O)OCC1c2ccccc2-c2ccccc21)C(=O)O	4.6*
Fc1ccc(Nc2nc(-c3ccc(F)c(F)c3)cs2)c(F)c1	60*
S=C(NCCc1ccccn1)NN1C2CSC1CS2	-4.3
CC12CN3CC(C)(CN(C1)C3c1cc(Br)ccc1O)C2 (stereo unspecified)	0.72
COc1ccc(OCCCCCCc2c(C)n[nH]c2C)cc1	-0.68
COc1ccc(COC(=O)C2=C(C)NC3=C(C(=O)CCC3)C2c2ccc3c(c2)OCO3)cc1 (stereo unspecified)	0.95
CCOC(=O)C1=C(C)NC2=C(C(=O)CC(c3cccs3)C2)C1c1coc2ccc(C)cc2c1=O (stereo unspecified)	0.69
SMILES	Dicer inh
Cc1ccc(C)c(Oc2coc3cc(OCC(=O)OCC(C)C)ccc3c2=O)c1	1.9
CCOc1cccc(C(c2c[nH]c3ccccc23)c2c[nH]c3ccccc23)c1O	6.4*
CSC1=NC(C)(C)Cc2cc3c(cc21)OCCO3	3.3*
Cc1cc(C)c(NC2=NS(=O)(=O)c3ccccc32)c(Cl)c1	1.5
COc1cc(OC)cc(C(C)(C)OC(=O)N[C@@H](CC(C)C)C(=O)O)c1	-3.2
CC(C)(C)NC1=C(C#N)C(=O)NC(c2ccccc2O)S1 (stereo unspecified)	3.9*
OC(CN1CCC(O)(c2ccc(Cl)cc2)CC1)C(F)(F)F (stereo unspecified)	-0.46
CN(NC(=O)Nc1ccc(Cl)cc1)c1cnn(C)c(=O)c1Cl	-2.6

Compound activity deposited in PubChem by Center for Chemical Genomics, University of Michigan.
